High-throughput results as filed in PubChem.
ARNT-TACC3 inh = disruptors of human ARNT/TACC3 interaction | Q9Y6A5 | AlphaScreen His-ARNT PAS-B/GST-TACC3 binding, luminescence; TACC3 fragment carries E629A point mutation | hit rate 0.66% among 390,000 | inhibition, % at 9.99 µM;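 active = mean inhibition of replicates at least 50% and at least half of replicates each reaching 50%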
NadD inh = NadD (S. aureus) enzyme inhibition. purified NadD enzyme, colorimetric absorbance read-out. inhibition, % at 20 µM. hit rate 0.78% among 360,000. AID 602399; in the data active = inhibition above about 26%
DAGLB inh = blocks human DAGLB lipase activity; AID 504411; HEK293T DAGLB membrane lysate, EnzChek fluorogenic substrate; hit rate 0.059% among 340,000; inhibition, % at 5.17 µM; in the data active = inhibition above about 34%
HGIII-sPLA2 inh = Blocks human group III sPLA2 activity | hit rate 0.56% among 370,000 | inhibition, % at 12.2 µM | AID 743126 | QFRET BODIPY PC-A2 liposome hydrolysis, fluorescence;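 active = inhibition above mean plus 3 SD of compounds lying within the high and low control bounds, cut at about 19% in these data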
Neddylation inh = cullin neddylation inhibition; TR-FRET cullin neddylation, biochemical; AID 651699; hit rate 0.58% among 360,000; inhibition, % at 25 µM; in the data active = inhibition above about 36%
ARNT Alpha ctr = AlphaScreen artifact in ARNT/TACC3 counter-screen. AID 651705. AC50, µM (titrated, usually from 68 µM). shares compounds with ARNT-TACC3 inh. His-ARNT PASB-GST AlphaScreen artifact counter-screen, luminescence. hit rate 50% among 1,200;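 active = every separate test run was called active for a drop in luminescence, with AC50 within twice the top valid dose, actives reach about 71 µM in these data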
Numbers stand for hits. A selection: hits, their analogues and other compounds. The true share with any hit is near 2%.

CN1c2ccc(-c3ccccc3)cc2[C@H]2[C@H](CCN2C(=O)c2ccncc2)[C@@H]1CO was read as ARNT-TACC3 inh inactive.
Screening O=C(Cn1cncn1)N/N=C/c1cc([N+](=O)[O-])ccc1O returned ARNT-TACC3 inh 63.8, NadD inh inactive, DAGLB inh inactive, HGIII-sPLA2 inh inactive, Neddylation inh inactive and ARNT Alpha ctr 27.9µM.
`COc1cccc(CNc2cccc3cccnc23)c1O` gave ARNT-TACC3 inh inactive, NadD inh inactive, DAGLB inh inactive, HGIII-sPLA2 inh inactive and Neddylation inh inactive.
Cc1ccn(CC(=O)N/N=C/c2cc([N+](=O)[O-])ccc2O)n1 was read as NadD inh inactive, DAGLB inh inactive, HGIII-sPLA2 inh inactive and Neddylation inh inactive.
`FC(F)(F)c1cnc(-c2cnc(-c3ccncc3)nc2)c(Cl)c1` gave ARNT-TACC3 inh inactive, NadD inh inactive, DAGLB inh inactive, HGIII-sPLA2 inh inactive and Neddylation inh inactive.
`CCC(C(=O)Nc1ncn[nH]1)(C(F)(F)F)C(F)(F)F` gave ARNT-TACC3 inh 10.5, NadD inh inactive, DAGLB inh inactive, HGIII-sPLA2 inh inactive, Neddylation inh inactive and ARNT Alpha ctr inactive.
`O=C(Nc1nnc(SCc2ccc(F)cc2)s1)c1ccccn1` gave ARNT-TACC3 inh 79, NadD inh inactive, DAGLB inh inactive, HGIII-sPLA2 inh inactive, Neddylation inh inactive and ARNT Alpha ctr 17µM.
`C[C@H]1CCCCO[C@@H](CN(C)Cc2ccncc2)[C@@H](C)CN([C@@H](C)CO)C(=O)c2cc(NC(=O)Nc3ccc(C(F)(F)F)cc3)ccc2O1` gave ARNT-TACC3 inh inactive.
`C[C@@H]1CN([C@H](C)CO)C(=O)c2cc(C#CCN(C)C)cnc2O[C@@H]1CN(C)C(=O)c1cccnc1` gave ARNT-TACC3 inh inactive.
Screening N[C@H]1CC[C@H](CCn2cc(-c3ccccn3)nn2)O[C@@H]1CO returned ARNT-TACC3 inh 77 and ARNT Alpha ctr 5.3µM.
Cc1nc(SCc2nc3ccccc3[nH]2)c2oc3ccccc3c2n1 was read as ARNT-TACC3 inh inactive, NadD inh inactive, DAGLB inh inactive, HGIII-sPLA2 inh inactive and Neddylation inh inactive.
`Cc1ncc(CO)c(/C=N/NC(=O)c2cc(Br)ccc2O)c1O` gave ARNT-TACC3 inh 62, NadD inh inactive, DAGLB inh inactive, HGIII-sPLA2 inh inactive, Neddylation inh inactive and ARNT Alpha ctr 47µM.
`Cc1cccc(CSc2cccc3cccnc23)c1` gave ARNT-TACC3 inh 62, NadD inh inactive, DAGLB inh inactive, HGIII-sPLA2 inh inactive, Neddylation inh inactive and ARNT Alpha ctr 13µM.
NC(=O)CC(NC(=O)c1ccccc1)c1ccc(NCc2ccccn2)c([N+](=O)[O-])c1 (configuration not stated) was read as ARNT-TACC3 inh 65, NadD inh inactive, DAGLB inh inactive, HGIII-sPLA2 inh inactive, Neddylation inh inactive and ARNT Alpha ctr inactive.
For C[C@H](CO)N1C[C@H](C)[C@@H](CN(C)C(=O)c2ccccc2)OCCCC[C@H](C)Oc2ccc(NC(=O)C3CCCCC3)cc2C1=O the results were ARNT-TACC3 inh inactive.
CCS(=O)(=O)NCC[C@H]1CC[C@H](NC(=O)C2CCC2)[C@@H](CO)O1 was read as ARNT-TACC3 inh inactive.
For Cc1ccccc1C(=O)N/N=C/c1ccccn1 the results were ARNT-TACC3 inh inactive, NadD inh inactive, DAGLB inh inactive, HGIII-sPLA2 inh inactive and Neddylation inh inactive.
COC(=O)c1ccccc1COn1c(=O)c[n+]([O-])c2ccccc21 was read as ARNT-TACC3 inh inactive, NadD inh inactive, DAGLB inh inactive, HGIII-sPLA2 inh inactive and Neddylation inh inactive.
CCc1ccc(NC(=O)CSc2ccc(-c3cccnc3)nn2)cc1 was read as ARNT-TACC3 inh inactive, NadD inh inactive, DAGLB inh inactive, HGIII-sPLA2 inh inactive and Neddylation inh inactive.
Screening CCN(C[C@@H]1[C@@H](c2ccc(-c3ccccc3)cc2)[C@H](CO)N1C(C)=O)C(C)=O returned ARNT-TACC3 inh inactive.
`Clc1ccccc1-c1nn2c(-c3cc(-c4ccccc4)n[nH]3)nnc2s1` gave HGIII-sPLA2 inh inactive.
Screening O=C(O)CSc1cc(NS(=O)(=O)c2cccc([N+](=O)[O-])c2)c2ccccc2c1O returned ARNT-TACC3 inh 61.4, NadD inh inactive, DAGLB inh inactive, HGIII-sPLA2 inh inactive, Neddylation inh inactive and ARNT Alpha ctr inactive.
